The results in this text go back to ChEMBL document CHEMBL3988442, “University of Dundee, Small-Polar-MMV Screening Library” (2021).

Measured potencies and affinities stand elsewhere.

Protein translocase subunit SecA (Escherichia coli (strain K12)), sequence (P10408 whole entry): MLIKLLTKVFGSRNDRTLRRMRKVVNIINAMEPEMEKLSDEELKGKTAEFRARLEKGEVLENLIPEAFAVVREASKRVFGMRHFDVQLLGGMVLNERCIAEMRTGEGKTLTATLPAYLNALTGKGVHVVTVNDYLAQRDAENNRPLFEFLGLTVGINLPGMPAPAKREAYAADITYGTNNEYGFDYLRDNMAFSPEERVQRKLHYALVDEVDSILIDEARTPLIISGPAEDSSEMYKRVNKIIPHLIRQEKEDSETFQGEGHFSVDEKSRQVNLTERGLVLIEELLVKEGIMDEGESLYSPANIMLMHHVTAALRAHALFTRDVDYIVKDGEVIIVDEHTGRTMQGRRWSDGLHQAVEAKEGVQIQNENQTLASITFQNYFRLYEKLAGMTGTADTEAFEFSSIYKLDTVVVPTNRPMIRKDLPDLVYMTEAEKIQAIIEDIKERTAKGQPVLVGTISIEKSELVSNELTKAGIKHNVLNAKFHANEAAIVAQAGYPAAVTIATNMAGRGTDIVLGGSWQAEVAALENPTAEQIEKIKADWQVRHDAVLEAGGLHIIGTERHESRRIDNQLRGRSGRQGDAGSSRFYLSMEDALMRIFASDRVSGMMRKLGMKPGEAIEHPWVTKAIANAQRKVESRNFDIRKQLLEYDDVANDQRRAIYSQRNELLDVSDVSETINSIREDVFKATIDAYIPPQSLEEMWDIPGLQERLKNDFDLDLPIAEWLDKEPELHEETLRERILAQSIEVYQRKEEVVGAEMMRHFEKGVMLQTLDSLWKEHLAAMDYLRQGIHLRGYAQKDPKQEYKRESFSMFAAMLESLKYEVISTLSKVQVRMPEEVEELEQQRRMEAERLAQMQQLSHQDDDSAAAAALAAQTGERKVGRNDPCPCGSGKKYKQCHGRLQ

The test has as its target Protein translocase subunit SecA (Escherichia coli (strain K12)) (UniProt P10408). The test can be described thus: Assay to Identify E. coli SecA ATPase Inhibitors. The test is classed as functional. Further details: scale not given: direction of the effect not stated beside the values. To be noted: 30 µM.
Turning to `O=S(=O)(NCCN1CCCCC1Cn1cncn1)c1ccccc1` (stereo not given), the Percent Effect was -1.12%.
To `Cc1cccc(N2CC[C@@H]3CN(Cc4csc(C)n4)CCO[C@@H]3C2)n1` belongs -6.02%.
To `CCc1nc(C2CCCN2C(=O)C2=COCC2)no1` (stereo not given) belongs -6.76%; to `O=C(NCCOc1ccc2c(c1)OCO2)N1CCC1`, -4.13%.
To `COCCN1C(=O)CCC12CCN(C(=O)NC(C)C)CC2` belongs -5.46%.
As to `O=C1CN(Cc2ccc(-c3ccccc3C(=O)O)cc2)CCN1`, the Percent Effect was 1.19%.
To `CC(C)c1cc(C(=O)NCCN2CCCS2(=O)=O)n[nH]1` belongs -3.62%.
With `Cc1cnc(CN2CCCC(c3cc(C(F)(F)F)[nH]n3)C2)cn1` (stereo not given), the Percent Effect is -4.31%.
To `COCCOc1cccc(C(=O)N2CCCC(n3cccn3)C2)c1` (stereo not given) belongs -3.05%; to `Cc1cc(CN(C)C(=O)NCC(C)N2CCc3ccccc32)no1` (stereo not given), -2.85%; to `CCn1cnnc1CNC(=O)N1CCOCC1`, -3.29%.
For `Cn1nc2c(cc1=O)CN(Cc1nnc(C3CC3)o1)CC2`, the Percent Effect was -3.12%.
As to `Fc1cnc(N2CCOC3(CCN(Cc4ccsc4)CC3)C2)nc1`, the Percent Effect is -0.851%.
To `OCC1CCCCN1c1ccc(-c2nc(-c3ccccc3F)no2)cn1` (stereo not given) belongs -2.19%; to `CCc1cc(C(=O)N2CCC(Nc3ccc(C)nn3)CC2)sc1C`, -4.07%; to `CC(=O)N1CCCN(CC(C)(O)c2cccc(C(F)(F)F)c2)CC1` (stereo not given), -3.98%.
As for `CC(C)c1ncncc1C(=O)NCCN1CCCS1(=O)=O`, the Percent Effect is -3.82%.
With `Cn1cc(-c2nc(CN3CCc4c(ncn4C4CC4)C3)cs2)cn1`, the Percent Effect was determined as 0.667%.
For the molecule `CC(C)n1ccnc1C1CCN(C(=O)c2cc[nH]n2)CC1`, the Percent Effect was -1.49%.
As to `O=C(C1CCOC1)N1CC[C@@H](O)[C@@H]1Cc1ccccc1` (stereo not given in full), the Percent Effect was -4.39%.
For the molecule `O=C(c1cccnc1)N1CCn2nnc(COc3cccnc3)c2C1`, the Percent Effect was -4.23%.
As for `Cc1[nH]/c(=N\C(=O)c2csc(NC3CC3)n2)sc1C`, the Percent Effect was -5.11%.
In the case of `O=C(CSc1ccc(F)c(F)c1)NS(=O)(=O)c1ccc2c(c1)OCCO2`, the Percent Effect is -1.98%.
Regarding `O=C(C1CCOCC1)N1CC[C@H]2C[C@@H](c3ccncn3)O[C@@H]2C1`, the Percent Effect was -7.3%.
Regarding `Cc1ccc(OCC(=O)NS(=O)(=O)c2c(C)noc2C)cc1C`, the Percent Effect is -7.75%.
`CCn1nc2c(cc1=O)CN(CC(=O)Nc1nc(C)c(C)s1)CC2`: the Percent Effect was -0.874%.
The result for `Cc1[nH]/c(=N\C(=O)c2csc(NCC(C)C)n2)sc1C` reads -5.08%; that for `COCCN1CCCN(C(=O)NC(C)Cn2cccn2)CC1` (stereo not given), 0.234%; that for `CC(Nc1cccc(CN2CCOC2=O)c1)C(=O)N1CCNC1=O` (stereo not given), -10.4%.
The result for `CCn1ccnc1CN1CCCN(C(=O)c2cccc(C#N)c2)CC1` reads 0.122%; that for `CN(C)CCN1CCCC12CCN(C(=O)c1cccn1C)CC2`, -4.21%.
The result for `O=C(CN1CCCC(c2ccc(C(=O)O)cc2)C1)NC1CC1` (stereo not given) reads -9.44%; that for `CN(Cc1noc(C2CC2)n1)C1CCN(Cc2nnc(C3CC3)o2)C1` (stereo not given), 4.16%; that for `Cc1occc1C(=O)N1CCC2(CCC(C(=O)NCC3CC3)O2)CC1` (stereo not given), -0.841%.
For `O=C1C(NCc2nnc3n2CCCC3)CCN1c1ccccc1` (stereo not given), the Percent Effect is -2.98%.
For the molecule `COc1ccccc1OC1CCN(Cc2cnc(N(C)C)nc2)CC1`, the Percent Effect was -8.85%.
The result for `Cc1nccn1-c1cccc(C2CCCN(C(=O)c3cc[nH]n3)C2)n1` (stereo not given) reads 0.661%.
Take `Cc1ccc(CN2CCC(c3nnc(CN4CCCCC4)n3C)CC2)o1`: the Percent Effect was -5.23%.
The result for `Cc1c(F)cc(C(=O)O)cc1S(=O)(=O)Nc1cccc(C(F)F)c1` reads -2.31%; that for `Cc1noc(C(C)C)c1C(=O)NCCCOC(C)C`, 0.204%.
